Bioassay records deposited in PubChem BioAssay by National Center for Advancing Translational Sciences (NCATS).
Shown are actives, neighbours in structure and some others; about 21% of the full set was active somewhere.
CHX counter: Cycloheximide Counterscreen for Small Molecule Inhibitors of Shiga Toxin; 300,000 tested, 12% active; cell reporter, cycloheximide protein synthesis inhibition counterscreen; max response, %; in the data active = max response mostly above about 13%, no sharp cut-off; inactive = mostly below about 14%; also: read at 38.3 µM for the half of the compounds with a filed dose; 0% is about no effect
HCMV inh: qHTS Assay for inhibitors of the human cytomegalovirus (HCMV); AID 1259415, 2018; activity change, negative = inhibition, % at 57.5 µM; 410,000 tested, 4.5% active; HFF cells, HCMV-luciferase reporter, 72 h; stronger effect = lower value; in the data active = activity change below about -60%; inconclusive = no clear call, values can overlap the other calls; inactive = above about -39%; also: % is scaled to controls: 0 for no effect and ±100 for the full control effect
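Human foreskin fibroblasts infected with luciferase-reporter HCMV at MOI 1 PFU/cell, compounds at two doses. Luciferase measured 72 h post infection; normalized to buffer-only basal and Salinomycin (10uM) controls.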
HCV inhibitor: qHTS Assay for Inhibitors of Hepatitis C Virus (HCV) | 340,000 tested, 3.4% active | Huh7.5.1 HCVcc-Cre infection, luciferase reporter, 44 h | AID 651820, 2012 | Potency, µM (top dose mostly 41.8 µM), for the others: at the highest dose activity change, negative = inhibition, usual class: inhibitors; also: potency is read from the fitted curve at half-maximal effect; % is scaled to controls: 0 for no effect and ±100 for the full control effect
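Cells (1,000/well) were plated 4 h before compound, then infected with HCVcc-Cre virus (~0.5 moi). After 44 h further culture, infection was read as luciferase luminescence following a 15 min substrate incubation at room temperature.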
Shiga inhibitor: A qHTS for Small Molecule Inhibitors of Shiga Toxin. 290,000 tested, 9.2% active. inhibition, % at 38.7 µM. AID 2315, 2010. Vero cells, Shiga toxin protein synthesis inhibition reporter; in the data active = inhibition mostly above about 28%, no sharp cut-off; inactive = mostly below about 43%; also: 0% is about no effect
Pf growth 96h: Primary qHTS for delayed death inhibitors of the malarial parasite plastid, 96 hour incubation; 320,000 tested, 6.9% active; P. falciparum luciferase reporter growth, 96 h; Potency, µM (series often up to 28.7 µM), for inactives: at the highest dose activity change, negative = inhibition, hits mostly inhibitors; also: potency is read from the fitted curve at half-maximal effect; % is scaled to controls: 0 for no effect and ±100 for the full control effect
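Erythrocytes infected with luciferase-expressing P. falciparum were dispensed at 2% hematocrit and 0.05% parasitemia (final), then incubated with compounds 96 hours at 37 C in 5% CO2. Luminescence after detection reagent addition reported growth.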
Pf growth 48h: Primary qHTS for delayed death inhibitors of the malarial parasite plastid, 48 hour incubation | AID 504832, 2011 | Potency, µM (top dose mostly 28.7 µM), without a hit: at the top dose activity change, negative = inhibition, most hits filed as inhibitors | 310,000 tested, 5.9% active | P. falciparum luciferase growth in erythrocytes, 48 h; also: potency is read from the fitted curve at half-maximal effect; % is scaled to controls: 0 for no effect and ±100 for the full control effect
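In quantitative HTS format, infected erythrocytes bearing luciferase-reporter parasites were treated for a single generation at 37 C. Luminescence after adding detection reagent served as the growth measure.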
* hit, by the source's call; ? = inconclusive; . = not tested or not shown. Unless noted, calls follow the shape of the dose curve; as a rule, active = well fitted inhibition curve with a large enough effect; inconclusive = small, poorly fitted or top-dose-only effect, or another doubt; inactive = no such curve, though single readings can be large or run the other way.

SMILES | CHX counter | HCMV inh | HCV inhibitor | Shiga inhibitor | Pf growth 96h | Pf growth 48h
COC(=O)/C(C#N)=C1/C=Cc2ccccc2N1C | 26* | 13 | -1% | 61* | 113% | 201%
Cc1ccc(S(=O)(=O)N2CCC(C(=O)NCc3ccccc3Cl)CC2)cc1 | -2 | 46 | -24% | 4 | 10µM* | .
CCCn1c2c(c(O)c(C(=O)Nc3ccccc3)c1=O)CCCC2 | 1 | 37 | 10µM* | -6 | -3% | 52%
COc1ccccc1-c1cc(C(=O)NC(C)c2ccccc2)no1 (stereo not given) | 7 | -7 | . | -18 | ? | ?
Cc1cc(N/N=C/c2ccncc2)c([N+](=O)[O-])cc1[N+](=O)[O-] | 1 | 22 | -6% | 0 | ? | ?
COc1cccc(NC(=O)CN(C)C(=O)[C@@H]2CCCN2C(=O)c2cccs2)c1 | . | -28 | ? | . | . | .
O=[N+]([O-])c1ccc(Cl)c(S(=O)(=O)n2ccnc2)c1 | -1 | 16 | 4% | -7 | -5% | 2.9µM*
O=S(=O)(c1ccc(Oc2ccc(F)c(Cl)c2)nc1)N1CCOCC1 | . | -34 | 20% | . | 35% | 0%
O=C(Cc1cccs1)Nc1cccc(-c2nnc(-c3ccco3)o2)c1 | 18 | ? | -27% | 30 | -16% | ?
COCCn1c(C)cc(C(=O)CSc2nc3ccccc3c(=O)n2Cc2ccco2)c1C | 23* | -69* | ? | 96* | -4% | 34%
COc1ccccc1N1CCN(C(=O)C2CCN(S(=O)(=O)c3ccc4c(c3)CC(C)N4C(C)=O)CC2)CC1 (stereo not given) | 2 | -39 | -20% | 6 | 17% | 12µM*
COC1=CC(=O)c2ccccc2C1=O | . | . | 1µM* | . | . | .
COC(=O)[C@@]1(Cc2ccc(OC)cc2)[C@H]2c3cc(C(=O)N4CCCC4)n(Cc4ccsc4Br)c3C[C@H]2CN1C(=O)c1ccccc1 | . | 1 | . | . | . | .
c1ccc(-c2nnc(C3CC(c4cccnc4)=NO3)o2)cc1 (stereo not given) | 15* | 33 | -10% | 20 | -1% | 34%
COc1ccc(-c2nc3ccccc3n2Cc2ccc(C)cc2)cc1 | 42* | -33 | ? | 44* | ? | ?
Cc1cccc2cc(CN(Cc3ccco3)C(=O)c3ccco3)c(=O)[nH]c12 | -5 | 16 | 8% | -6 | -29% | -28%
COc1ccc2c3c(n(C)c2c1)[C@@H](CO)N(C)CC31CN(C(=O)CN2CCOCC2)C1 | . | 5 | . | . | . | .
CCn1nc(NC(=O)c2cccs2)c2cc3ccccc3nc21 | 7 | -14 | 25µM* | 10 | 24% | -3%
O=C(Cn1ccc2cc(S(=O)(=O)N3CCCCCC3)ccc21)NCc1cccc(Cl)c1 | . | 64 | . | . | . | .
CC(=O)c1cccc(NC(=O)c2sc(Cl)nc2C)c1 | 12 | 5 | 3% | . | ? | -9%
Cc1cccc2cc(COC(=O)c3cccs3)c(=O)[nH]c12 | -3 | -65* | -4% | -2 | 1% | 22%
CC(C)c1ccc2occ(CC(=O)Nc3ccccc3Cl)c2c1 | . | -13 | . | . | . | .
CCC(=O)N1c2ccccc2CC1C(=O)NCCc1ccccc1 (stereo not given) | . | -4 | . | . | . | .
NC(=O)c1cc2ccc(O)cc2oc1=NCc1ccccc1 | 16* | -2 | 3% | -5 | -4% | 13%
CCc1nnc(NC(=O)C2CCCCC2)s1 | 39* | 50 | 8% | 13 | 36% | 44%
COc1cc(OC)cc(-c2c(-c3cccs3)c3cc(-c4cnc(OC)nc4)ccc3n2C)c1 | . | -78* | ? | . | 3.3µM* | 1.9µM*
O=C(C[n+]1cc(-c2ccc(F)cc2)n2c1CCC2)c1cccs1 | 18* | -26 | -1% | 89* | ? | 8.3µM*
CCOc1ccc(S(=O)(=O)N(C)c2ccc(OCC(=O)N3CCOCC3)cc2)cc1 | -6 | 24 | 2% | -7 | ? | .
